According to PubChem BioAssay AID463173 (ICCB-Longwood Screening Facility, Harvard Medical School, 2010):
About 4,300 (8.3%) of roughly 52,000 compounds were called active. No stated cut-off is given here; in the data, active means survival mostly below about 52% (no sharp cut-off); inactive means mostly above about 56%. The sample as a whole holds a higher share of actives than the screen did.

tested on: DeltatarO mutant; experiment: growth inhibition of S. aureus wild type versus tarO mutant, primary screen, teichoic acid synthesis inhibitors, RN4220, OD600 (AID 463173); conditions: OD600, 18 h, stronger effect = lower value, screened at 18.75 µg/mL (by protocol)

| Compound | survival |
| --- | --- |
| CCCN1C(=O)c2oc3cc(C)cc(C)c3c(=O)c2C1c1ccc(F)cc1 (stereo not given) | 49% (active) |
| O=C(Nc1nc2n(n1)C(c1ccc(Cl)cc1)C=C(c1ccccc1)N2)c1ccco1 (stereo not given) | 35% (active) |
| CCN(c1ccc(Cl)cc1)S(=O)(=O)c1nnc(NC(=O)c2ccco2)s1 | 67% (inactive) |
| COc1ccc(-c2cc(C(=O)Nc3ccc(C#N)cc3)no2)cc1 | 46% (inactive) |
| CCc1ccc2c(c1)NC(c1cccnc1)=NC(c1ccc(C(C)(C)C)cc1)=N2 | 63% (inactive) |
| CC(=O)N1CCCc2cc(S(=O)(=O)N3CCC(N(C)C(C)C)CC3)ccc21 | 94% (inactive) |
| Cc1ccc(Cl)cc1-n1c(CCC(=O)O)ccc1-c1cccs1 | 38% (active) |
| O/N=C1\CCCc2nnc3c(c21)CCCC3 | 101% (inactive) |
| Cc1ccccc1COC(=O)c1ccc(-c2nnn(Cc3ccccc3F)n2)cc1 | 54% (inactive) |
| Cc1cc(NC(=O)C2C3C(=O)N(c4ccccc4Cl)C(C(=O)NC(C)(C)C)C34C=CC2(C)O4)no1 (stereo not given) | 108% (inactive) |
| COc1ccccc1NC(=O)C1=C(C)Nc2sc(C#N)c(N)c2C1c1ccco1 (stereo not given) | 76% (inactive) |
| COc1ccc(N2CCN(C(=O)CS(=O)(=O)c3cccc4nsnc34)CC2)cc1 | 107% (inactive) |
| CCc1ccc(NC(=O)CSC2=Nc3ccccc3C3=NC(CC(=O)NC4CCCCC4)C(=O)N23)cc1 (stereo not given) | 86% (inactive) |
| CCCOc1ccc(-c2cccc(NS(=O)(=O)c3cc(OC)ccc3OC)c2)nn1 | 99% (inactive) |
| COCCNC(=O)CSc1nc2cc3c(cc2c(=O)n1CCCC(=O)NCc1ccc(OC)cc1)OCO3 | 84% (inactive) |
| CN(C)c1ccc(CNC(=O)CCCN2C(=O)c3cccnc3Oc3ccc(Cl)cc32)cc1 | 81% (inactive) |
| CCc1nnc2c3ccccc3nc(Nc3cc(C)cc(C)c3)n12 | 26% (active) |
| COc1cc(C2CC(=O)c3c([nH]c(C(=O)OCC4CCCCC4)c3C)C2)cc(OC)c1OC (stereo not given) | 82% (inactive) |
| COC(=O)c1sc(NC(=O)/C=C/c2ccc(OC)c(OC)c2)c(C(=O)OC)c1C | 37% (active) |
| COc1cccc(NC(=O)c2cc3c(=O)n(Cc4cccnc4)ccc3nc2C)c1 | 101% (inactive) |
| CCOc1ccc(Cn2c(CNS(=O)(=O)c3ccc(CC)cc3)nc3cccnc32)cc1 | 95% (inactive) |
| Cc1ccc2oc(C(=O)Nc3ccc(S(=O)(=O)Nc4ncccn4)cc3)cc(=O)c2c1 | 70% (inactive) |
| O=C(Nc1ccccc1)c1cc2c(-c3ccccc3)nn(-c3ccccc3)c2s1 | 44% (active) |

| Compound | survival |
| --- | --- |
| CC(C)Oc1ccc(CNC(=O)c2sc3ncccc3c2-n2cccc2)cc1 | 46% (active) |
| CCc1cc(C=Nc2ccccc2)c(O)s1 | 98% (inactive) |
| CNc1nc2c(c(=O)[nH]c(=O)n2C)n1Cc1cccc2ccccc12 | 85% (inactive) |
| COc1ccc(CCNC(=O)CCS(=O)(=O)c2cc3c(cc2Cl)NC(=O)CO3)cc1OC | 90% (inactive) |
| CCC1CN(C(=O)Nc2ccc(Br)cc2F)c2ccccc2S1 (stereo not given) | 90% (inactive) |
| CCOc1ccc(OCC)c(NS(=O)(=O)c2c(C(=O)N3CCC(C)CC3)c(C)n(C)c2C)c1 | 8% (active) |
| CCCN(CCC)C(=O)Cn1nnc2sc(-c3ccccc3)cc2c1=O | 70% (inactive) |
| Cc1cccc(CNC(=O)CCn2c(=O)c3cccn3c3ccc(F)cc32)c1 | 92% (inactive) |
| COc1cccc(CNCCSc2nnnn2C)c1OCc1ccc(Cl)cc1 | 62% (inactive) |
| Cn1c(=O)c2c(nc(SCC(=O)Nc3ccc(F)c(F)c3)n2Cc2ccccc2F)n(C)c1=O | 111% (inactive) |
| Cc1cccc(NC(=O)c2cccc(N3CCCS3(=O)=O)c2)c1 | 78% (inactive) |
| CCCN1C(=O)CN(C2CCCCCC2)C(=O)C1c1ccc(OCC)c(OC)c1 (stereo not given) | 109% (inactive) |
| CCOC(=O)COc1ccc(CC)cc1C(=O)c1ccn2nc(-c3ccc(Cl)cc3)cc2n1 | 74% (inactive) |
| COc1ccc(OC)c(CNC(=O)CSc2c3c(nc4cc(Cl)ccc24)CCCC3)c1 | 68% (inactive) |
| COc1ccccc1-c1noc(-c2ccc(NC3CCCCC3)c([N+](=O)[O-])c2)n1 | 41% (active) |
| COc1cc(C)ccc1OCCSc1nc2ccc(NC(=O)c3ccccc3F)cc2s1 | 99% (inactive) |
| COc1ccc(NC(=O)CCCSc2nc(-c3ccco3)cc(C(F)(F)F)n2)cc1OC | 45% (inactive) |
| CCOC(=O)c1ccccc1Nc1cc(C)nc2nc(-c3ccco3)nn12 | 128% (inactive) |
| Clc1ccccc1-c1nnc(SCc2nc(-c3ccccc3)no2)n1-c1ccccc1 | 52% (inactive) |
| COC(=O)c1sc(N2C(=O)c3oc4cc(C)c(C)cc4c(=O)c3C2c2ccccc2F)nc1C (stereo not given) | 70% (inactive) |
| COc1ccc(Cn2c(CCC(=O)Nc3ccc(OC)c(Cl)c3)nc3cccnc32)cc1 | 113% (inactive) |
| CCOc1ccccc1NC(=O)c1sc2nc3n(c(=O)c2c1C)CCCCC3 | 45% (inactive) |
| O=S(=O)(Nc1nc2n(n1)C(c1ccc(F)cc1)C=C(c1ccc(Cl)cc1)N2)c1ccccc1 (stereo not given) | 42% (active) |

| Compound | survival |
| --- | --- |
| CC1CCCCN1C(=O)CSc1nnc(-c2ccccc2Cl)o1 (stereo not given) | 74% (inactive) |
| Cc1ccc2cccc(NC(=O)c3ccc(OC(C)C)cc3)c2n1 | 95% (inactive) |
| O=C(Nc1ccc(OC(F)(F)F)cc1)C1CCN(S(=O)(=O)c2cccs2)CC1 | 21% (active) |
| CCc1c(C)sc2c1CCN(C(=O)Nc1cc(C)ccc1OC)C2c1ccc(F)cc1 (stereo not given) | 144% (inactive) |
| CCN(CCCNC(=O)c1cc2cc3cc(C)ccc3nc2s1)c1cccc(C)c1 | 102% (inactive) |
| COc1ccc(S(=O)(=O)C(C)(C)C)cc1 | 78% (inactive) |
| COC(=O)c1ccc(C=Nc2ccc(O)c(-c3nc4ccccc4o3)c2)cc1 | 93% (inactive) |
| Oc1ccc2ccccc2c1/C=N/c1nccs1 | 81% (inactive) |
| COc1ccccc1CNC(=O)c1ccc2c(c1)CCN2S(=O)(=O)c1ccccc1 | 43% (active) |
| CCCc1nnc(NC(=O)c2nc(SCC)ncc2Cl)s1 | 76% (inactive) |
| COCCNC(=O)c1cc2n(n1)CCCN(Cc1ccc(C)cc1)C2=O | 78% (inactive) |
| CC1CCCCN1C(=O)Cn1nnc2c(cnn2-c2ccccc2)c1=O (stereo not given) | 79% (inactive) |
| COc1ccccc1NS(=O)(=O)c1cn(C)c(C)n1 | 37% (active) |
| CCOc1ccc(C(=O)NCCSc2c(C)[nH]c3ccccc23)cc1OCC | 56% (inactive) |
| Cc1ccc(S(=O)(=O)N2CC=C(c3ccc(F)cc3)CC2)cc1 | 87% (inactive) |
| Cc1ccc(N2CCN(C(=O)C3CCN(S(=O)(=O)c4ccc5c(c4)oc(=O)n5C)CC3)CC2C)cc1 (stereo not given) | 109% (inactive) |
| CCc1cccc(-n2nnc(-c3nsc(NC(=O)c4ccc(C)cc4)n3)c2C)c1 | 54% (inactive) |
| Cc1cccc(N2CCN(S(=O)(=O)c3cn(C)c(C)n3)CC2)c1C | 0% (active) |
| O=C(NCC(c1cccs1)S(=O)(=O)c1ccccc1)c1ccc(C(F)(F)F)cc1 (stereo not given) | 90% (inactive) |
| CCOC(=O)c1cc(-c2ccccc2)n(CCC(=O)NCCc2cccc(C)c2)c1C | 58% (inactive) |
| COC(=O)CC(=O)CSc1nc(C)cc(C)c1C#N | 80% (inactive) |
| O=C(CSc1nc2c([nH]c3ccccc32)c(=O)n1-c1ccccc1)N1CCc2ccccc21 | 101% (inactive) |
| Cc1cccc(NS(=O)(=O)c2c(C)nc3sccn3c2=O)c1C | 108% (inactive) |

| Compound | survival |
| --- | --- |
| Cn1nnnc1SCCCNCc1cc(Cl)ccc1OCc1ccccc1 | 72% (inactive) |
| O=C(COc1ccccc1)Nc1nnc(S(=O)(=O)N2CCCCCC2)s1 | 79% (inactive) |
| CCCCNC(=O)c1cc(-c2ccc(Cl)c(Cl)c2)on1 | 45% (active) |
| Cc1cccc(NC(=O)CSc2nc3ccc(NC(=O)c4ccco4)cc3s2)c1 | 66% (inactive) |
| COc1cccc(CNC(=O)C2CCCN(S(=O)(=O)c3ccc4c(ccn4C)c3)C2)c1 (stereo not given) | 124% (inactive) |
| COC(=O)CN1C(=O)CSc2ccc(S(=O)(=O)Nc3cccc(C)c3)cc21 | 101% (inactive) |
| CC(C)C(=O)Nc1ccc(N2CCN(C(=O)c3ccccc3)CC2)cc1 | 101% (inactive) |
| Cc1cccc(NC(=O)Cn2nc(C)c3nn(-c4ccc(Cl)cc4)c(C)c3c2=O)c1C | 94% (inactive) |
| CCOC(=O)c1c(NC(=O)COc2ccc(Cl)cc2C)sc2c1CCCCC2 | 75% (inactive) |
| Cc1cccc(C(=O)Nc2nnc(S(=O)(=O)N(C)Cc3ccc(Cl)cc3)s2)c1 | 95% (inactive) |
| CCOC(=O)c1c(C)[nH]c(CCC(=O)NCc2cc(Br)ccc2OC)c1C | 115% (inactive) |
| CCOCCCn1c(SCC(=O)OCC)nc2c(sc3ccccc32)c1=O | 124% (inactive) |
| CC(=O)c1sc2c(c1C)c(=O)n(-c1ccc(Cl)cc1)c(=O)n2Cc1cc(=O)n2cc(Cl)ccc2n1 | 58% (inactive) |
| O=c1c(S(=O)(=O)c2cccc(Cl)c2)cn(Cc2ccccc2)c2cc(N3CCOCC3)c(F)cc12 | 83% (inactive) |
| Clc1ccc(CSc2nc3ncccc3[nH]2)cc1 | 71% (inactive) |
| NS(=O)(=O)c1ccc(CCNc2nc3c(-c4cccc(F)c4)nnn3c3ccc(Cl)cc23)cc1 | 65% (inactive) |
| CCOC(=O)c1[nH]c2ccccc2c1NC(=O)c1ccccc1OC | 51% (active) |
| Cc1ccc(C(=O)Oc2c(S(=O)(=O)c3ccccc3)c(C)nn2-c2ccccc2)cc1 | 90% (inactive) |
| COc1ccc(/C=C/C(=O)Nc2ccc3nc(N4CCCCC4)cc(C)c3c2)cc1OC | 43% (active) |
| CCN(CC)CCNC(=O)c1[nH]c2ccccc2c1Sc1ccc(Cl)cc1 | 45% (inactive) |
| Cc1c(C(=O)N(Cc2ccc(N(C)C)cc2)CC2CCCO2)oc2ccc(Br)cc12 (stereo not given) | 58% (inactive) |
